# Reference: PubChem BioAssay (EPA / NIEHS)
# Several values for one entry are separate records, joined by “and”; a condition that tells them apart may be missing. Equal entries are not always repeated. A structure can be active in one record and inactive in another. Activity calls are given as the source filed them. How the source made its calls: active means hit-call score of the fitted dose curve at least 0.9, where 1 is the maximum; inactive means score below 0.9.
# Read-out: Interleukin 17F (IL17F), IL17F (gene 112744)
# Experiment: BSK_BT_xIL17F: BioMAP Diversity Plus: BT Assay for Interleukin 17F (IL17F) Biomarker Activity (AID 2284243)
# Settings: primary human B cells with PBMC
# How it was run: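 Secreted IL-17F, read on LumineX xMAP beads, was taken as the endpoint. Cultures combined human B cells and peripheral blood mononuclear cells, sampled 24 hours after dosing, with DMSO serving as negative control.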
Compound,outcome,AC50
Cc1ccc(O)c(-n2nc3ccccc3n2)c1,inactive,
C=CC(=O)OCCC(F)(F)C(F)(F)C(F)(F)C(F)(F)F,,20.1 µM (active) and 14.3 µM (active)
OCC(F)(F)C(F)(F)C(F)(F)C(F)(F)C(F)(F)C(F)(F)CO,inactive,
CCN(CC)c1ccc(N=Nc2ccccc2)cc1,,31 µM (active)
NCC(F)(F)C(F)(F)C(F)(F)C(F)(F)C(F)(F)C(F)(F)C(F)(F)C(F)(F)F,inactive,
O=C=NCc1cccc(CN=C=O)c1,inactive,
O=S(=O)(OCC(F)(F)F)C(F)(F)C(F)(F)C(F)(F)C(F)(F)F,inactive,
O=S(=O)(O)CCC(F)(F)C(F)(F)C(F)(F)C(F)(F)F,inactive,
O=C(O)C(F)(F)C(F)(F)C(F)(F)OC(F)(C(F)(F)F)C(F)(F)F,inactive,
O=C(F)C1(F)C(F)(F)C(F)(F)C(F)(F)C(F)(F)C1(F)F,inactive,
CNS(=O)(=O)C(F)(F)C(F)(F)C(F)(F)C(F)(F)C(F)(F)C(F)(F)C(F)(F)C(F)(F)F,,16.4 µM (active) and 7.34 µM (active)
CC(C)(C)c1cc(CCC(=O)NCCCCCCNC(=O)CCc2cc(C(C)(C)C)c(O)c(C(C)(C)C)c2)cc(C(C)(C)C)c1O,,5.33 µM (active)
CCN(CC)c1ccc(C=O)cc1,inactive,
NS(=O)(=O)C(F)(F)C(F)(F)C(F)(F)C(F)(F)C(F)(F)C(F)(F)F,inactive,
Cc1cnccn1,inactive,
Cc1ccc(S(=O)(=O)C(I)I)cc1,,2.77 µM (active)

Compound,outcome,AC50
Cc1cc(O)c(C(C)(C)C)cc1C(C)(C)C,,27.3 µM (active)
Cc1cc(C)c(O)c(C(C)(C)C)c1,inactive,
O=C=Nc1cccc2c(N=C=O)cccc12,inactive,
O=C(O)C(F)(F)C(F)(F)C(F)(F)OC(F)(F)F,inactive,
O=C1c2c(O)ccc(Nc3ccc(CCO)cc3)c2C(=O)c2c([N+](=O)[O-])ccc(O)c21,,35.3 µM (active)
COC(F)(C(F)F)C(F)(F)F (stereo not given),inactive,
CCOC(=O)CC(=O)C(F)(F)C(F)(F)F,inactive,
CC1=CC2C3C=CC(C3)C2C1C (stereo not given),inactive,
CN(C(=O)C(F)(F)C(F)(F)C(F)(F)F)[Si](C)(C)C,inactive,
NC(=O)C(F)(F)C(F)(F)C(F)(F)C(F)F,inactive,
O=S(=O)(Cl)C(F)(F)C(F)(F)C(F)(F)C(F)(F)C(F)(F)C(F)(F)C(F)(F)C(F)(F)F,inactive,
O=C(O)C(F)(F)C(F)(F)C(F)(F)C(F)(F)C(F)(F)C(F)(F)C(F)F,inactive,
O=C(O)CCC(F)(F)C(F)(F)C(F)(F)C(F)(F)C(F)(F)C(F)(F)C(F)(F)F,inactive,
CCN(CCO)S(=O)(=O)C(F)(F)C(F)(F)C(F)(F)C(F)(F)C(F)(F)C(F)(F)C(F)(F)C(F)(F)F,,13 µM (active) and 12.6 µM (active)
O=C(O)C(F)(F)C(F)(F)C(F)(F)C(=O)O,inactive,
CCOC(C=C(C)CCC=C(C)C)OCC,inactive,

# Read-out: Interleukin 2 (IL2), IL2 (gene 3558)
# Experiment: BSK_BT_xIL2: BioMAP Diversity Plus: BT Assay for Interleukin 2 (IL2) Biomarker Activity (AID 2284245)
# Settings: primary human B cells with PBMC
# How it was run: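 Co-cultures of primary human B cells and PBMC are treated with chemical and sampled at 24 h. IL-2 secretion is quantified by Luminex xMAP, with DMSO-treated wells as baseline.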
Compound,outcome,AC50
Cc1ccc(O)c(-n2nc3ccccc3n2)c1,inactive,
C=CC(=O)OCCC(F)(F)C(F)(F)C(F)(F)C(F)(F)F,,46.6 µM (active) and 48 µM (active)
OCC(F)(F)C(F)(F)C(F)(F)C(F)(F)C(F)(F)C(F)(F)CO,inactive,
CCN(CC)c1ccc(N=Nc2ccccc2)cc1,,32.6 µM (active)
NCC(F)(F)C(F)(F)C(F)(F)C(F)(F)C(F)(F)C(F)(F)C(F)(F)C(F)(F)F,inactive,
O=C=NCc1cccc(CN=C=O)c1,inactive,
O=S(=O)(OCC(F)(F)F)C(F)(F)C(F)(F)C(F)(F)C(F)(F)F,inactive,
O=S(=O)(O)CCC(F)(F)C(F)(F)C(F)(F)C(F)(F)F,inactive,
O=C(O)C(F)(F)C(F)(F)C(F)(F)OC(F)(C(F)(F)F)C(F)(F)F,inactive,
O=C(F)C1(F)C(F)(F)C(F)(F)C(F)(F)C(F)(F)C1(F)F,inactive,
CNS(=O)(=O)C(F)(F)C(F)(F)C(F)(F)C(F)(F)C(F)(F)C(F)(F)C(F)(F)C(F)(F)F,inactive,
CC(C)(C)c1cc(CCC(=O)NCCCCCCNC(=O)CCc2cc(C(C)(C)C)c(O)c(C(C)(C)C)c2)cc(C(C)(C)C)c1O,,1.36 µM (active)
CCN(CC)c1ccc(C=O)cc1,inactive,
NS(=O)(=O)C(F)(F)C(F)(F)C(F)(F)C(F)(F)C(F)(F)C(F)(F)F,inactive,
Cc1cnccn1,inactive,
Cc1ccc(S(=O)(=O)C(I)I)cc1,,4.47 µM (active)

Compound,outcome,AC50
Cc1cc(O)c(C(C)(C)C)cc1C(C)(C)C,,31.2 µM (active)
Cc1cc(C)c(O)c(C(C)(C)C)c1,inactive,
O=C=Nc1cccc2c(N=C=O)cccc12,inactive,
O=C(O)C(F)(F)C(F)(F)C(F)(F)OC(F)(F)F,inactive,
O=C1c2c(O)ccc(Nc3ccc(CCO)cc3)c2C(=O)c2c([N+](=O)[O-])ccc(O)c21,inactive,
COC(F)(C(F)F)C(F)(F)F (stereo not given),inactive,
CCOC(=O)CC(=O)C(F)(F)C(F)(F)F,inactive,
CC1=CC2C3C=CC(C3)C2C1C (stereo not given),inactive,
CN(C(=O)C(F)(F)C(F)(F)C(F)(F)F)[Si](C)(C)C,inactive,
NC(=O)C(F)(F)C(F)(F)C(F)(F)C(F)F,inactive,
O=S(=O)(Cl)C(F)(F)C(F)(F)C(F)(F)C(F)(F)C(F)(F)C(F)(F)C(F)(F)C(F)(F)F,inactive,
O=C(O)C(F)(F)C(F)(F)C(F)(F)C(F)(F)C(F)(F)C(F)(F)C(F)F,inactive,
O=C(O)CCC(F)(F)C(F)(F)C(F)(F)C(F)(F)C(F)(F)C(F)(F)C(F)(F)F,inactive,2.38 µM (active)
CCN(CCO)S(=O)(=O)C(F)(F)C(F)(F)C(F)(F)C(F)(F)C(F)(F)C(F)(F)C(F)(F)C(F)(F)F,,26.7 µM (active) and 25.7 µM (active)
O=C(O)C(F)(F)C(F)(F)C(F)(F)C(=O)O,inactive,
CCOC(C=C(C)CCC=C(C)C)OCC,inactive,
